# MsrA inh: inhibits bovine methionine sulfoxide reductase A. AID 651718. purified bovine MsrA, absorbance read-out. actives 0.75% (n = 360,000). inhibition, % at 15.5 µM; in the data active means inhibition above about 4.5%;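 further: 0% = vehicle wells with enzyme and 100% = reference inhibitor wells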
# bovine MsrA act: activators of bovine methionine sulfoxide reductase A; actives 0.3% (n = 360,000); activation, % at 10.6 µM; purified bovine MsrA, absorbance read-out; in the data active means activation above about 7.5%;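 further: 0% = vehicle and 100% = reference activator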
# PKA-R1A act: activators of PKA-R1A complex | P00514+P68181 | PKA-R1A dissociation, Cy5-IP20 fluorescence polarization; scaled: DMSO 0%, 113 µM cGMP 100% | activation, % at 11.4 µM | actives 0.083% (n = 340,000);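 active means percent activation above the mean of all tested compounds plus 3 SD, cut at about 19% in these data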;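 further: higher means more PKAc released from R1A so a rise in polarization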
# PKA-R2B act: activates the human PKA-R2B holoenzyme complex | activation, % at 11.4 µM | P22694+P31323 | PKA-R2B holoenzyme dissociation, Cy5-IP20 fluorescence polarization; R2B truncated from residue 108, S112A mutant; 0% DMSO only, 100% 113 µM cGMP | actives 0.079% (n = 340,000);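 active means activation above a cutoff set at the mean over all compounds plus 3 SD, cut at about 18% in these data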;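 further: higher means more holoenzyme dissociation and a rise in polarization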
# Target sequence (P31323 whole entry, looked up, other chains not shown, the tested form may be a part): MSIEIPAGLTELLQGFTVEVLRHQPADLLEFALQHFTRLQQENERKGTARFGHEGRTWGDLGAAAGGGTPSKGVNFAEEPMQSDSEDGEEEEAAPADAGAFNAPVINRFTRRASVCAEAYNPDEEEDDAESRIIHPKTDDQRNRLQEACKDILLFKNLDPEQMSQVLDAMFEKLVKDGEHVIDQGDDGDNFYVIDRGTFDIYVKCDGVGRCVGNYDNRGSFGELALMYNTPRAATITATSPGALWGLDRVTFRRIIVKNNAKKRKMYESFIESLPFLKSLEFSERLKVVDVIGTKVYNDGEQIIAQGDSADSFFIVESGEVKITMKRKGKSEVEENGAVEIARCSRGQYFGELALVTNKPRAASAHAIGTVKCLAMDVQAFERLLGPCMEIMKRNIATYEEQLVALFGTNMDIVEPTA
# * = called active by the depositor; i = inactive; . = not tested or not shown. Shown are actives, neighbours in structure and some others; about 1.1% of the full set was active somewhere.
SMILES,MsrA inh,bovine MsrA act,PKA-R1A act,PKA-R2B act
O=C(C(=O)N1CCN(S(=O)(=O)c2ccc(OC(F)(F)F)cc2)CC1)c1cccc(C(F)(F)F)c1,0,.,.,.
COc1ccc(S(=O)(=O)Nc2ccc(O)c(Sc3ncn[nH]3)c2)cc1,1,-15,-4,14
CN1C(=O)N(CC(=O)N2CCN(c3ncccn3)CC2)C(=O)C12CCCCC2,0,-2,-1,10
COc1ccc(OC)c(/C=N/NC2=NS(=O)(=O)c3ccccc32)c1,3,0,6,1
Cc1ccc2nc(-c3cccc(Cl)c3)c(Cc3ccsc3)n2c1,1,.,.,.
CN(c1cccnc1)c1ccc(NC(=O)CCc2c[nH]c3ccccc23)cc1Br,1,.,.,.
CC(C)(C)C(=O)c1c(N)[nH]c(C(=O)c2ccccc2)c1-c1ccc(Br)cc1,-1,-1,.,.
Cc1snc(S(=O)(=O)/C(C#N)=N/Nc2ccc(C(F)(F)F)cc2)c1C#N,4.6*,1,-1,-7
O=C(CSC1=NCCS1)NC(c1ccccc1)c1ccccc1,-1,-2,19*,3
CCCn1c(N)c(N(CCOC)C(=O)CSc2cc(C)c3cccc(C)c3n2)c(=O)[nH]c1=O,3,-3,-3,-1
CCOC(=O)C1(C)CCCN(C(=O)c2ccccc2C(F)(F)F)C1 (centres undefined),1,-1,.,.
COc1cccc(-c2nc3ccccc3c(=O)o2)c1,1,-4,0,8
COc1cc(C(=O)Nc2cccc(S(=O)(=O)N3CCCC3)c2)c([N+](=O)[O-])cc1OC,4.6*,-2,-5,-7
COc1ccc(CC(=O)N2N=C(c3ccncc3)CC2(O)C(F)(F)F)cc1 (centres undefined),2,-4,1,-5
COCc1cc(C)nc(OCC(=O)N/N=C/c2ccc(O)cc2O)c1C#N,4.5*,-3,-5,1
COc1cc(/C=C/C(=O)OC(C)C(=O)Nc2c(C)n(C)n(-c3ccccc3)c2=O)ccc1OCC#N (centres undefined),4.6*,-9,5,1
Cc1ccc(C)c(-n2sc3ccc(F)cc3c2=O)c1,1,13*,0,-8
O=C(Cn1cc(COc2ccc(Br)cc2[N+](=O)[O-])nn1)c1ccc(O)cc1,4.6*,-5,-4,4
CCOC(=O)C(C)N1N=C(/C=C/c2ccc(OC)cc2)CCC1=O (centres undefined),6.1*,-8,10,14
C(=N\n1cncn1)/c1ccc(N2CCOCC2)cc1,5.3*,-18,4,-6
COc1cc(/C=C(\C#N)c2nnc(N3CCOCC3)n2-c2ccccc2)ccc1O,4.6*,-10,-15,-10
CS(=O)(=O)c1ccc2nc(NC(=O)c3ccc(Cn4cc(Br)cn4)o3)sc2c1,5.4*,-7,-19,-13
O=C(O)CCC(=O)N1CCN(c2ccc(C(=O)c3ccc(F)cc3)cc2)CC1,4.7*,-10,-14,-4
CN(N=Nc1nc[nH]c1C(N)=O)C1CCCCC1,4.6*,-16,.,.
C/C(=N\NS(=O)(=O)c1ccc([N+](=O)[O-])cc1)c1ccc(NC(=O)c2ccco2)cc1,4.6*,-4,-2,0
SMILES,MsrA inh,bovine MsrA act,PKA-R1A act,PKA-R2B act
CCN(CC)S(=O)(=O)c1ccc(N=Nc2c(C)[nH]n(C(N)=S)c2=O)cc1,4.5*,-12,1,-2
COC(=O)c1ccc2c(c1O)C(=O)c1ccccc1C2=O,0,9.3*,-4,-3
Cc1cc(C(=O)OCC(=O)NCc2ccco2)c(C)n1-c1ccc(F)cc1,-1,8.5*,-9,-6
Cc1c(N2C(=O)CS/C2=N\N=C\c2ccc(Cl)cc2)c(=O)n(-c2ccccc2)n1C,1,-3,0,-7
C[C@H](NC(=O)OC(C)(C)C)C(=O)N/N=C/c1ccc2nccnc2c1,3,-2,.,.
CCOC(=O)c1c(C)nc2c(c1-c1ccccc1)C(=O)c1ccccc1-2,0,-14,20*,10
COc1ccc(/C=N/Nc2ccccn2)cc1OC,4.6*,-5,.,.
CN1C(=O)NC(c2ccc(O)cc2)C(C(=O)c2cccs2)C1(O)C(F)(F)F (centres undefined),4.5*,-11,-8,-2
OC(c1ccccc1)(c1ccccc1)C1CCN(CCCOc2ccc(-c3ccc(F)cc3F)cc2)CC1,1,.,.,.
C=CC(=O)N1C/C(=C/c2ccc(F)cc2)C(=O)/C(=C\c2ccc(F)cc2)C1,5.1*,-6,4,-10
CSCCC(NC(=O)OCc1ccccc1)C(=O)NCc1cccnc1 (centres undefined),0,0,-6,0
COCc1cc(Sc2cccc(Cl)c2Cl)nc(-c2ccccc2)n1,-1,23*,-6,11
COc1cccc(/C=N/NC(=O)c2[nH]c(C)c(C(=O)N/N=C/c3cccc(OC)c3O)c2C)c1O,5.0*,-8,-4,-8
C=CCc1cccc2cc(C(=O)Nc3ccccc3C(=O)O)c(=O)oc12,4.9*,-3,.,.
CN(C)C(=O)c1c(NC(=O)c2ccco2)sc2c1CCCCC2,1,2,-7,2
C=CCN=C1CC(C)(C)CC(=O)/C1=C(\O)c1ccccc1,1,-11,5,2
Nc1nc(=S)c2ncn(C3CCCCC3)c2[nH]1,4.6*,3,2,-2
CCOC(=O)CSc1nc2sc3c(c2c(=O)n1-c1ccc(C)cc1)CCN(C)C3,4.6*,-9,-3,0
CC(C)(C)C(=O)NCCCc1nc2ccccc2n1CCCOc1ccc(Cl)cc1,0,10*,-12,-3
CC(=O)c1c(C)nc(-c2cccc([N+](=O)[O-])c2)n1O,1,-6,2,-3
Cc1cc(C(=O)N/N=C/c2cc(Br)c(Br)o2)n[nH]1,3,-2,1,3
O=C(N[C@H](C(=O)N1CCC[C@H]1C(=O)NC1CCCC1)c1ccccc1)C1CC1,0,.,.,.
COCc1[nH]nc2c1C(c1ccccc1)N(Cc1ccccc1)C2=O (centres undefined),0,.,.,.
Nc1nnc(SCC(=O)Nc2ccc(N3CCOCC3)c(Cl)c2)s1,1,-9,-4,-6
CC(=O)N1CCN(c2ccc(N3CCN(Cc4ccccc4)[C@@H](C)C3)c(C)c2)[C@H](C)C1,1,.,.,.
SMILES,MsrA inh,bovine MsrA act,PKA-R1A act,PKA-R2B act
CCNc1ccc(S(N)(=O)=O)cc1[N+](=O)[O-],3,-3,0,1
O=[N+]([O-])c1ccc(Oc2cccnc2)c([N+](=O)[O-])c1,4.5*,0,-1,-3
Nc1ccccc1O,.,9.4*,i,i
CCNC(=O)O/N=C(\C)c1sc(-c2ccc(Cl)cc2)nc1C,4.6*,-4,14,-2
C#Cc1ccc([C@H]2C=C(C(=O)NCc3nc4ccccc4[nH]3)O[C@@H](OCc3ccc(CO)cc3)C2)cc1,2,-13,-14,3
CN1OC[C@@H]2CN(C(=O)c3cccc4ccccc34)[C@H](c3ccccc3Br)C[C@@H]21,-1,-3,.,.
COC(=O)C1C(=O)C2=C(CC1C)NC(C)=C(C(=O)OC(C)C)C2c1ccc(OC)c(O)c1 (centres undefined),1,-6,20*,12
O=C(/C=C/c1ccc2c(c1)OCO2)Nc1c(C(=O)O)[nH]c2ccccc12,4.7*,-2,-8,-9

# Screens: PubChem BioAssay, The Scripps Research Institute Molecular Screening Center
